Assay results reported in the supplement of paper PMC11732987, “Enantioselective OTUD7B fragment discovery through chemoproteomics screening and high-throughput optimisation” (Communications Chemistry, 2025).

Legend:
Test in all cases: log2 ratio of Biotin-Ahx-Ub-VS probe labelling (fragment/DMSO); higher = less target engagement (more negative = stronger competition), active = hit call of the paper (q ≤ 0.05, log2 ratio ≤ -1)
Details in all cases: compound concentration: 200 uM; treatment time: 3 h
USP19 = target: T1, USP19 (UniProt O94966)
T1 sequence (whole entry): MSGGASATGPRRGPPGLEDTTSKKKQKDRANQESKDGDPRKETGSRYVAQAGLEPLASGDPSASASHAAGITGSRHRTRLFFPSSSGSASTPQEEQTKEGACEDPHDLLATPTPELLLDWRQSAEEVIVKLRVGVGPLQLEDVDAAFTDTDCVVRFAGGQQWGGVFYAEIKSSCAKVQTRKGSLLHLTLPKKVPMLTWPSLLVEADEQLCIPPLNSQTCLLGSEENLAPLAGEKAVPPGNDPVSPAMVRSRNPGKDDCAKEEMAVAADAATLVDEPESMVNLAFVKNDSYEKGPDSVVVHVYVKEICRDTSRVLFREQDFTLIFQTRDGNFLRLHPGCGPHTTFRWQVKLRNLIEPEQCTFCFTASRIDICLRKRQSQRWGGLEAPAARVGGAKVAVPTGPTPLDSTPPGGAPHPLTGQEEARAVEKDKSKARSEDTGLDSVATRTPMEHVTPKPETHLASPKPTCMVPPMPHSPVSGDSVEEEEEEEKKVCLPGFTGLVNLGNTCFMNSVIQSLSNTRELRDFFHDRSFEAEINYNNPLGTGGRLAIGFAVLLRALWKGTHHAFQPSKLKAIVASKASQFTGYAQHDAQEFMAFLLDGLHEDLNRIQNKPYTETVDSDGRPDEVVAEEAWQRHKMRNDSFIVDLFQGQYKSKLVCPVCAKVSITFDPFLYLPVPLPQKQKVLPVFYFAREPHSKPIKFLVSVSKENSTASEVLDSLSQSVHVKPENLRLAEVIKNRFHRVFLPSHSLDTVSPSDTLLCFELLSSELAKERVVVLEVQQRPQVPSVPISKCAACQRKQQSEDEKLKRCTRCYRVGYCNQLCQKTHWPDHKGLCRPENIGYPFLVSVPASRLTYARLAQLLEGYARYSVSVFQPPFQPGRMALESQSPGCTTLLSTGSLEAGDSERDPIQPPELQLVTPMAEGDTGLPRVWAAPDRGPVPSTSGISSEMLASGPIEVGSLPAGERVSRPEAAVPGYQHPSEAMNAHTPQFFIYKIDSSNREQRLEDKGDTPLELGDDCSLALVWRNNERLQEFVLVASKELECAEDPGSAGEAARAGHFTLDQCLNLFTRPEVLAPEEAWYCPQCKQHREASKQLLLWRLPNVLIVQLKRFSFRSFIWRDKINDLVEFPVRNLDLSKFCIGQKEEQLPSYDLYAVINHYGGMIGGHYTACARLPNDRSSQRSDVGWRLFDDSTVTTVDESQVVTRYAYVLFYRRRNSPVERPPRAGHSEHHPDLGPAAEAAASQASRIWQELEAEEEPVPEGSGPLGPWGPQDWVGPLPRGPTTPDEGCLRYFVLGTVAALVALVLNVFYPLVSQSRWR
Procedure, shortened: (§1)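 Labelling with Biotin-Ahx-Ub-VS (0.5 µM final, 1 h) followed a 3 h triplicate treatment of HEK293T lysate (495 µg per sample, Tris/CHAPS/IGEPAL buffer with protease inhibitors) with fragment at 200 µM or vehicle. Labelled DUBs were NeutrAvidin-enriched, digested with LysC and trypsin, and run by diaPASEF LC-MS/MS. The values, average log2 fragment/vehicle ratios by unpaired t-test, come from global-median-normalised Spectronaut label-free quantities. Proteins with ≥2 unique peptides were used.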

USP22 = target: T2, USP22 (UniProt Q9UPT9)
T2 sequence (whole entry): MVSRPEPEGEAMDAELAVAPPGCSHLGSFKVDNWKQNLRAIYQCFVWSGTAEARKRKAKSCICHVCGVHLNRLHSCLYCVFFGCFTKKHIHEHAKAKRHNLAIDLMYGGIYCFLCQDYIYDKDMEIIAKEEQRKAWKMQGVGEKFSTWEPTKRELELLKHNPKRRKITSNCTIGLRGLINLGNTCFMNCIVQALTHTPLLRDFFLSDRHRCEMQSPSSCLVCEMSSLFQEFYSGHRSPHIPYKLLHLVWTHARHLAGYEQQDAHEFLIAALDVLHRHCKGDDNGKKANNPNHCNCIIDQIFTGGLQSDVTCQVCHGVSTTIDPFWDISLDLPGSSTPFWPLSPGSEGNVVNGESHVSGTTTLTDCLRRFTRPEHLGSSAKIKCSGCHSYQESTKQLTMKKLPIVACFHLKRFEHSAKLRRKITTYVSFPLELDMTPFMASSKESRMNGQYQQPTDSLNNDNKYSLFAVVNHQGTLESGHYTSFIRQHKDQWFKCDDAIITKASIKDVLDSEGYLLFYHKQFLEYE
Procedure, shortened: as §1

USP24 = USP24 (UniProt Q9UPU5)
USP24, sequence (Q9UPU5 whole entry): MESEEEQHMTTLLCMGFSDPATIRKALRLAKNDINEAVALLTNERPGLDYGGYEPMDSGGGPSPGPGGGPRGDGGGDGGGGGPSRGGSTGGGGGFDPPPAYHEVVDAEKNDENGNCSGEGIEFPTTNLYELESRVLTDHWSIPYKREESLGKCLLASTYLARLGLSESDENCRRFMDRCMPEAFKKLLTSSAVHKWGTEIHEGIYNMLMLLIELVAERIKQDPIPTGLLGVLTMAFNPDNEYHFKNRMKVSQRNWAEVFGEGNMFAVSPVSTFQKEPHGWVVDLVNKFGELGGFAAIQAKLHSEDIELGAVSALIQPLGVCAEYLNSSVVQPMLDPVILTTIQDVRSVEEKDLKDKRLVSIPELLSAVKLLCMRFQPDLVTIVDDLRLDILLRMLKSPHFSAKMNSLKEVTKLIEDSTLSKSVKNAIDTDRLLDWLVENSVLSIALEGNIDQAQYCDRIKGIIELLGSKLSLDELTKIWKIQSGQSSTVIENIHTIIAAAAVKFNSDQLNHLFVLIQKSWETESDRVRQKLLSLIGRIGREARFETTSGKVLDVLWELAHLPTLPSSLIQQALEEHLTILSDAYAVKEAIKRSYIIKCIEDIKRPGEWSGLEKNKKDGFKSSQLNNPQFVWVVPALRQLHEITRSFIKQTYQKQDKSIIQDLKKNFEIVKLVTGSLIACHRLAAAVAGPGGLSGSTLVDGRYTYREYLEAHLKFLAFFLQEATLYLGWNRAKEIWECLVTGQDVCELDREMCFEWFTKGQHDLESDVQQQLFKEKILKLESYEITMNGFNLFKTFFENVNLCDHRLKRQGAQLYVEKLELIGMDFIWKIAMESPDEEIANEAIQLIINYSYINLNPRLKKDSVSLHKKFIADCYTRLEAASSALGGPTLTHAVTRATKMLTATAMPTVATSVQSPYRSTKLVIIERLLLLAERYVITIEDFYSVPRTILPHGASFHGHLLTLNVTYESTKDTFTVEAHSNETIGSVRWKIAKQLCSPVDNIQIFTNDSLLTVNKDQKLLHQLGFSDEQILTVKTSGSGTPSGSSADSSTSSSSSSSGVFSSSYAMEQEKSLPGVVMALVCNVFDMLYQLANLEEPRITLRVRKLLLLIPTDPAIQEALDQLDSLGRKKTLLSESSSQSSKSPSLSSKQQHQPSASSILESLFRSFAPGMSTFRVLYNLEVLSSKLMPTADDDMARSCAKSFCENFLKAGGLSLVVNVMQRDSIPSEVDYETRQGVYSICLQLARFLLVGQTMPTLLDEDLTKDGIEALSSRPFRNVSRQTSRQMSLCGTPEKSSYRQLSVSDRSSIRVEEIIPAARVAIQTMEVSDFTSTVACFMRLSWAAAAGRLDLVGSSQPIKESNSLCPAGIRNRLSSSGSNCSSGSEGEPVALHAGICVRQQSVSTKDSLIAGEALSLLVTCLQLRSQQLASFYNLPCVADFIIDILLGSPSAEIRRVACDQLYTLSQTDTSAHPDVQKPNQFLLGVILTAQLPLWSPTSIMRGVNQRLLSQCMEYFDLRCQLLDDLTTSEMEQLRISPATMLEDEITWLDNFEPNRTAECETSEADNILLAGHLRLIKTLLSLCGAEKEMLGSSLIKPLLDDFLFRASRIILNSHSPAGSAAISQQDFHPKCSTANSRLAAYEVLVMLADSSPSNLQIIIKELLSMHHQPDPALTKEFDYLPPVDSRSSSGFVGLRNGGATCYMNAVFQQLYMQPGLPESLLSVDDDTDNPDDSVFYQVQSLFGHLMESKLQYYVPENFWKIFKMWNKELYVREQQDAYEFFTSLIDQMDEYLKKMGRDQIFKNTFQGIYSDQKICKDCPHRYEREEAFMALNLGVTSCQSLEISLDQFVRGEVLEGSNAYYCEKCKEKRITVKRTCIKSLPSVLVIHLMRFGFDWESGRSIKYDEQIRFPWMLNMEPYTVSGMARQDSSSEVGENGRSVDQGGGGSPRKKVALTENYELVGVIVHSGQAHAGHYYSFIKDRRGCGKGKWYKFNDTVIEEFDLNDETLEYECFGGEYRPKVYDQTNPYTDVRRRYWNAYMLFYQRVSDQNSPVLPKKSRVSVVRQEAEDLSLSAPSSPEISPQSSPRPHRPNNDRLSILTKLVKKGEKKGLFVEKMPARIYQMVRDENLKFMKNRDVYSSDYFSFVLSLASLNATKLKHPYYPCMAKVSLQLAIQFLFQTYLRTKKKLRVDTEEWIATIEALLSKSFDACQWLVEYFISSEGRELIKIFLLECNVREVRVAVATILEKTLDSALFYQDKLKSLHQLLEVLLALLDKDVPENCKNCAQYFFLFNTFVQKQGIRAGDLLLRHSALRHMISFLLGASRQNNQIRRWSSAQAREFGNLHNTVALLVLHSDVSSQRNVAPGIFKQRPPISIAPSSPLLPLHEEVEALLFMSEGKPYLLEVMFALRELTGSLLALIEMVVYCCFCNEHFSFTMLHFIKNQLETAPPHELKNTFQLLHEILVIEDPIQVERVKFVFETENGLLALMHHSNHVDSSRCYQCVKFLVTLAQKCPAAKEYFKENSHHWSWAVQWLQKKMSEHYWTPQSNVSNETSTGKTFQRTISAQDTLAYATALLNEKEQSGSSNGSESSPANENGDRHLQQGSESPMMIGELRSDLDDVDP
Procedure, shortened: as §1

USP25 = target: T3, USP25 (UniProt Q9UHP3)
T3 sequence (whole entry): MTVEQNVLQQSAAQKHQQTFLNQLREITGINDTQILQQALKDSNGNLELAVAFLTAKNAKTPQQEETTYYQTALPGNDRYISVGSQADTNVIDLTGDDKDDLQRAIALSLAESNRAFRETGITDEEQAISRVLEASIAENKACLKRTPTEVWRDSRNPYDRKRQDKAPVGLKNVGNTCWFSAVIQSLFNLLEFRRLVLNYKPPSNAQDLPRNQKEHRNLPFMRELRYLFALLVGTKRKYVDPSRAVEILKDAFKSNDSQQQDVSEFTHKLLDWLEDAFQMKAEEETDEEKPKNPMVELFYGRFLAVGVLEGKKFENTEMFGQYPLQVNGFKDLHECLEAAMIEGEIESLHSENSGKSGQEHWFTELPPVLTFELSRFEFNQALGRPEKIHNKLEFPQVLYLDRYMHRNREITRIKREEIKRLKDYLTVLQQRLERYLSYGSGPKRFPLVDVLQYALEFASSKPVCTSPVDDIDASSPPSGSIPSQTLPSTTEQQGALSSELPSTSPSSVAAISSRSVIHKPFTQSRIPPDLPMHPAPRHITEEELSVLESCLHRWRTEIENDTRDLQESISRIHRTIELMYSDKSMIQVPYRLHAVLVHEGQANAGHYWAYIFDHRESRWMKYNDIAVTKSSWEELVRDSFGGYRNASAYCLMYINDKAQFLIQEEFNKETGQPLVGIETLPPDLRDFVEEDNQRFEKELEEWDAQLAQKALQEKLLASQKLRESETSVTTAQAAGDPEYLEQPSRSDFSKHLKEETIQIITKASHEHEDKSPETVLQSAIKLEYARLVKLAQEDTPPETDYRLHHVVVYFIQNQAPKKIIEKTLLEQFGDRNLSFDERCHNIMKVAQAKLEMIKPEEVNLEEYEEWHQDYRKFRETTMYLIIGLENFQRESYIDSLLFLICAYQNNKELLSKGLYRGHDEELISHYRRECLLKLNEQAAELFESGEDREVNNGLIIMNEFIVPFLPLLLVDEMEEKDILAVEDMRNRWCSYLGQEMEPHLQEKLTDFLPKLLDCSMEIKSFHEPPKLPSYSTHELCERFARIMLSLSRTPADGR
Procedure, shortened: as §1

USP28 = target: T4, USP28 (UniProt Q96RU2)
T4 sequence (whole entry): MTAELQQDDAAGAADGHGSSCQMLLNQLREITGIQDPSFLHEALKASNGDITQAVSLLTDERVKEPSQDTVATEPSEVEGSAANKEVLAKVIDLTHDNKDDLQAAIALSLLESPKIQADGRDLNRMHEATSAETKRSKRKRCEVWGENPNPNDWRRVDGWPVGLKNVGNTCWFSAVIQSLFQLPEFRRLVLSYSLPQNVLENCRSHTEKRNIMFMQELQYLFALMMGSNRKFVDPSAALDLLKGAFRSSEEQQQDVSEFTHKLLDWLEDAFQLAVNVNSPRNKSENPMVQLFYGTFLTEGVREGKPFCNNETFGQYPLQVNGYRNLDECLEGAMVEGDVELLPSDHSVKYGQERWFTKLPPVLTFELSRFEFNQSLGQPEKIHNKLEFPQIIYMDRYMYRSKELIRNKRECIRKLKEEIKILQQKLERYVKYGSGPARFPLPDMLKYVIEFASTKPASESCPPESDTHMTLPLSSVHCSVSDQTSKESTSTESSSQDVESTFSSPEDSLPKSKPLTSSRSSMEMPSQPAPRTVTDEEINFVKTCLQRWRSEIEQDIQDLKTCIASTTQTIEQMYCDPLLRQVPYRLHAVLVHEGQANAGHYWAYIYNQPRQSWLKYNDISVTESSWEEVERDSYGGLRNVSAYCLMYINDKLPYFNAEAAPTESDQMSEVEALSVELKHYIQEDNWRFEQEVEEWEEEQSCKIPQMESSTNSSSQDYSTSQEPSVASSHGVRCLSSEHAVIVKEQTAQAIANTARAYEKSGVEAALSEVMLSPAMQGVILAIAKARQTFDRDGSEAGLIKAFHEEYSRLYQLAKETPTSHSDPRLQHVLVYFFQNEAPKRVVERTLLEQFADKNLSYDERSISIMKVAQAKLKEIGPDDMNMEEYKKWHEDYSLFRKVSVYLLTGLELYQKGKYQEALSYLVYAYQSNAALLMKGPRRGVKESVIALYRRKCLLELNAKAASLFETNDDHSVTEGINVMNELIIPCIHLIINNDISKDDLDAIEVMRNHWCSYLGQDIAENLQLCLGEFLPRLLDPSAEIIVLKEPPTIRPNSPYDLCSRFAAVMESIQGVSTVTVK
Procedure, shortened: as §1

Measured: log2 ratio of Biotin-Ahx-Ub-VS probe labelling

O=C(CCl)N1CCOC2(CCC2)CC1
inactive: USP19 -0.704 | USP22 -0.382 | USP24 -0.23 | USP25 -0.448 | USP28 -0.346
